The campaign covered roughly 190,000 compounds. About 930 (0.49%) were called active.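 The calls were made as follows: active = z-score of insulin promoter reporter brightness in nuclei below -3 at 5 µM, with at least 500 cells counted; inconclusive = wells with under 500 cells, flagged as toxic or sparse; inactive = the rest.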 The list shows a part of the results. Potency and affinity values are given separately.
Assay: decrease of insulin promoter-GFP reporter – imaging, high-content screening, mouse beta cells (AID 1628)
Conditions: MIN6 insulin promoter GFP reporter, at 5 µM, active compounds read low

z-score, inactive:
Cc1ccc(C)c(NC(=S)N2CCCCCC2)c1 0.89
Cc1oc2ncnc(N)c2c1C 0.96
COc1ccc(C)cc1NC(=O)CC(NC(C)=O)c1ccccc1 (stereo not drawn) 4.5
Cc1ccc(N2C(=O)C3C(C(=O)c4ccccc4)=NN(c4ccccc4)C3C2=O)cc1 (stereo not drawn) 3.17
Cc1csc(NC(=O)c2sc3nc(-c4cccs4)ccc3c2N)n1 4.58
COc1ccc(/C=C2\C(=O)NC(=S)N2C(=O)c2ccc(F)cc2)cc1 4.23
CCOC(=O)c1ccc2[nH]c3ccccc3c2c1 -0.27
CCOc1ccc(-c2nnn(CC(=O)c3ccc4c(c3)OCCO4)n2)cc1 -0.23
Cc1cccc(N=Cc2[nH]c3ccc(Br)c(Cl)c3c2O)c1 16.6
CCN1CCN(C2=CC3=CC(=C(C#N)C#N)CCC3CC2)CC1 (stereo not drawn) 16.6
CC(C)(C)c1cc(C(=O)NCc2cccnc2)ccn1 4.34
COC(=O)c1cc(NC(=O)c2cccc(Cl)c2)c(=O)oc1/C=C/Nc1cc(C)cc(C)c1 14.9
O=C(COC(=O)c1ccco1)NCC1CCCO1 (stereo not drawn) 3.04
COc1ccc2nc(SCC(C)=O)c(C#N)cc2c1 8.23
CCN(CC)c1ccc2cc(C(N)=O)/c(=N\NC(=O)c3ccncc3)oc2c1 5.56
Cc1c(Cl)cccc1NC(=O)CN1CCN(CCN=CC2=C(O)CC(c3ccccc3)CC2=O)CC1 (stereo not drawn) 2.18
CC(=O)C1=C(C)NC(SCC(=O)c2ccc(Cl)c(Cl)c2)=C(C#N)C1c1ccco1 (stereo not drawn) 3.16
Cc1ccc(S(=O)(=O)Nc2ccc(=O)n(Cc3ccc(Cl)c(Cl)c3)c2)cc1 3.26
CCCCCCc1cc2cc(-c3nnc(-c4ccccc4O)o3)c(=O)oc2cc1O 7.49
Cc1csc(SCC(=O)Nc2ccc(S(=O)(=O)N3CCCC3)cc2)n1 0.21
O=C(c1ccc2c(c1)OCO2)N1CCCC1 8.93
CCOC(=O)c1c(C)nc2c(c1C)c(=O)oc1ccccc12 0.62
COc1ccc(Cl)cc1NC(=O)CN(C)C(=O)COc1ccccc1F 4.38
CCn1c(SCC(=O)N2CCCC2)nnc1-c1ccc(N)cc1 1.98
O=C(/C=C/c1cn(CC(O)CN2CCCCC2)c2ccccc12)c1cccs1 (stereo not drawn) 4.58
Nc1cc(S(=O)(=O)Nc2ccccc2Cl)ccc1N1CCOCC1 2.18
COc1ccc(-c2nnc(SCC3CCCO3)n2C)cc1 (stereo not drawn) 2.62
CCCCC(=O)Nc1ccc2c(c1)nc1n2CCSC1 3.16
O=C(CSc1oc(-c2ccco2)nc1S(=O)(=O)c1ccc(F)cc1)NCC1CCCO1 (stereo not drawn) 0.69
O=C1/C(=C/c2ccc(N3CCOCC3)o2)SC(=Nc2ccccc2)N1CCc1c[nH]c2ccccc12 17.8
O=c1[nH]c(/C=C/c2ccccc2OC(F)F)nc2c1cnn2-c1ccccc1 3.2
O=C(N/N=C\c1cn(-c2ccccc2)nc1-c1ccccc1)c1ccc(Br)o1 3.24
NC(CO)C(O)c1ccc([N+](=O)[O-])cc1 (stereo not drawn) -0.09
CCC(=O)Nc1ccc(C(=O)OCC(=O)c2ccc(C)c([N+](=O)[O-])c2)cc1 3.37
O=C1c2ccccc2-n2c1nc1ccccc1c2=O -2.2
N#C/C(=C/c1ccc(O)c([N+](=O)[O-])c1)C(=O)Nc1ccccc1 1.31
CCOc1cccc(-c2nn3c(-c4cc(C)[nH]n4)nnc3s2)c1 1.99
COc1ccc(CN(CC2CCC(C(=O)O)CC2)C(=S)Nc2cccc(C)c2)cc1 (stereo not drawn) 3.65
O=c1c2cccc3c(N4CCOCC4)ccc(c32)c2nc3ccccc3n12 9.75
CC(/C=N/NC(=O)c1ccncc1)=C\c1ccc(C(C)C)cc1 3.19
CCOC(=O)Cn1c(=O)c(-c2cc(Br)ccc2N)nc2ccccc21 6.82
Cc1cc(C)c2nc(NNC(=O)c3cc(-c4cccs4)nc4ccccc34)sc2c1 3.73
N#CC(C#N)=C1C=C2C=C(N3CCCCC3)CCC2CC1 (stereo not drawn) 18.2
CCCN1C(=O)c2cccc3c(N4CCCCC4)ccc(c23)C1=O 3.75

z-score, active:
COc1ccc(CCNc2ncnc3[nH]ncc23)cc1OC -7.54
Cc1cccc(NC(=O)C2CCCN(C(=O)NC3CCCCC3)C2)c1C (stereo not drawn) -3.03
COc1ccc(C2C(Oc3ccccc3C)C(=O)N2Cc2ccc(F)cc2)cc1OC (stereo not drawn) -5.19
Cc1ccccc1C(=O)NCCCc1ccccc1 -5.2
COc1cccc(NC(=O)Cn2c(SCC(=O)N3CCOCC3)nc3ccccc32)c1 -4.09
CC(Cc1cccs1)NC(=O)Nc1ccccc1 (stereo not drawn) -4.74
C/C(=N\NC(=O)c1cccc(N/N=C(\C)c2cc(O)ccc2O)c1)c1cc(O)ccc1O -4.19
CCn1c(SCC(=O)Nc2nc3ccc(OC)cc3s2)nc2c1c(=O)n(C)c(=O)n2C -3.33
S=C(Nc1ccccc1Cl)N(CCCN1CCOCC1)Cc1ccco1 -4.9
CCNC(=S)N/N=C/c1ccc(-c2ccccc2)o1 -3.35
c1cc2c3c(cccc3c1)NC1(CCCCCC1)N2 -4.13
CCCCC(=O)NC(c1cccs1)c1cc(Cl)c2cccnc2c1O (stereo not drawn) -5.86
CSc1nc(-c2ccco2)nn1C(=O)c1ccco1 -6.58
CC1(C)Cc2c(c(N3CCOCC3)nc3sc4c(NCc5ccco5)nnnc4c23)CS1 -6.38
Cc1ccn2c(Nc3ccccc3C)c(-c3ccccn3)nc2c1 -3.6
S=C(Nc1ccc(Oc2ccc(NC(=S)NC3CCCCC3)cc2)cc1)NC1CCCCC1 -5.62
Cc1sc2ncnc(NCCCn3ccnc3)c2c1C -3.16
Nc1c(Cl)ncnc1N1CCCC1 -3.27
N#C/C(=C\c1cc([N+](=O)[O-])c(N2CCCCC2)cc1N1CCCCC1)c1nn(-c2ccccc2)c(N)c1C#N -3.55

— PubChem BioAssay AID1628 (Sanford-Burnham Center for Chemical Genomics, 2009)
